About 83,000 compounds went through this panel and 20% of them were active in at least one assay; those are over-represented in the sample as a whole.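 Cell lines were cultured in 96-well plates, exposed to a single compound concentration, and assessed for percent growth 48 hours later.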 Unmarked numbers belong to inactive results. Activity calls are given as the source filed them. The calls were made as follows: active = growth percent below 10; inactive = the rest.

Common to all, as to experiment: NCI-60 one-dose screen, 48 h (100 = growth as untreated, 0 = no growth, -100 = all killed)
In one experiment the test system is NCI-H23 lung. Conditions: 10 µM unless noted.
A further experiment concerns NCI-H226 lung. Conditions: 10 µM unless noted.
Another experiment has as its system NCI-H322M lung. Particulars: 10 µM unless noted.
The test system of another experiment is HOP-62 NSCLC. Particulars: 10 µM unless noted.
The next experiment concerns NCI-H460 lung. Particulars: 10 µM unless noted.
In another experiment the test system is HOP-92 NSCLC. Particulars: 10 µM unless noted.
The test system of another experiment is NCI-H522 lung. Conditions: 10 µM unless noted.
For the next experiment, the system named is A549/ATCC NSCLC. Particulars: 10 µM unless noted.
The next experiment concerns 786-0 renal. Particulars: 10 µM unless noted.
In the next experiment the test system is COLO 205 colon. Conditions: 10 µM unless noted.
The subject of another experiment is DU-145 prostate. Conditions: 10 µM unless noted.
In a further experiment the test system is K-562 leukemia. Conditions: 10 µM unless noted.
In another experiment the test system is MALME-3M melanoma. Conditions: 10 µM unless noted.
The next experiment has as its system MDA-MB-231 breast. Particulars: 10 µM unless noted.
The next experiment concerns RXF 393 renal. Conditions: 10 µM unless noted.
The subject of a further experiment is SF-268 CNS. Particulars: 10 µM unless noted.
A further experiment deals with SF-295 CNS. Conditions: 10 µM unless noted.
Another experiment relates to SF-539 CNS. Conditions: 10 µM unless noted.
The test system of another experiment is UACC-257 melanoma. Conditions: 10 µM.
For a further experiment, the system named is M14 melanoma. Particulars: 10 µM unless noted.

In the case of `COc1cccc(/C=C/C(=O)c2ccc(NC(=O)COc3cccc4cccnc34)cc2)c1`, the growth was 99.3% with NCI-H23 lung; 93.9% in the experiment on NCI-H226 lung; 95.5% with NCI-H322M lung; 112% in the experiment on HOP-62 NSCLC; 101% in the experiment with NCI-H460 lung; 107% in the experiment on HOP-92 NSCLC. The growth in the experiment on NCI-H522 lung was 90.2%; in the experiment with A549/ATCC NSCLC, 95.2%; in the experiment with 786-0 renal, 96.8%; with COLO 205 colon, 105%; in the experiment with DU-145 prostate, 90.2%; in the experiment with K-562 leukemia, 82.1%. Besides, the growth with MALME-3M melanoma is 108%; in the experiment on MDA-MB-231 breast, 98.4%; with RXF 393 renal it was 107%; in the experiment with SF-268 CNS, 96.3%; in the experiment with SF-295 CNS it was 96.6%; in the experiment on SF-539 CNS it was 101%. For the same compound, the growth in the experiment with UACC-257 melanoma is 103%; with M14 melanoma, 104%.

Consider `CSc1ccc(/C(=N/N=C(N)N)c2ccccc2)cc1`, for which the growth in the experiment with NCI-H23 lung was 29.2%; with NCI-H226 lung, 50.6%; with NCI-H322M lung it was 50.9%; in the experiment on HOP-62 NSCLC, 49.3%; with NCI-H460 lung it was 6.46% (active); with HOP-92 NSCLC, 34.4%. For the same compound, the growth is 11.8% in the experiment with NCI-H522 lung; 27.4% in the experiment on A549/ATCC NSCLC; 31% in the experiment on 786-0 renal; 0.455% (active) in the experiment with COLO 205 colon; 15.2% in the experiment with DU-145 prostate; 25.2% in the experiment on K-562 leukemia. The growth was 50.6% in the experiment on MALME-3M melanoma; 29.5% with MDA-MB-231 breast; 15.4% with RXF 393 renal; 53.6% in the experiment on SF-268 CNS; 5.99% (active) in the experiment on SF-295 CNS; -8.23% (active) in the experiment on SF-539 CNS. For the same compound, the growth was 80.7% in the experiment with UACC-257 melanoma and 9.73% (active) in the experiment on M14 melanoma.

For `CN(C)c1ncc(/C=C2\SC(=S)N(Cc3ccccc3Cl)C2=O)s1`, the growth was 80.4% with NCI-H23 lung; 83.8% with NCI-H226 lung; 80.5% in the experiment with NCI-H322M lung; 88.5% with HOP-62 NSCLC; 29.1% with NCI-H460 lung; 94.7% with HOP-92 NSCLC. Besides, the growth in the experiment on NCI-H522 lung was 77.9%; with A549/ATCC NSCLC it was 63.9%; with 786-0 renal, 67.3%; with COLO 205 colon, 91.8%; with DU-145 prostate, 97.8%; with K-562 leukemia it was 68%. For the same compound, the growth in the experiment with MALME-3M melanoma was 109%; in the experiment on MDA-MB-231 breast it was 83.9%; in the experiment on RXF 393 renal it was 107%; in the experiment on SF-268 CNS, 94.3%; with SF-295 CNS, 66.4%; with SF-539 CNS, 74.5%. For the same compound, the growth was 98.5% in the experiment with UACC-257 melanoma and 94.1% in the experiment with M14 melanoma.

In the case of `CS(=O)(=O)c1ccc2c(c1)c1c(n2Cc2ccc(Cl)cc2)CCCC1`, the growth in the experiment with NCI-H23 lung is 73.5%; with NCI-H226 lung it was 80.1%; in the experiment with NCI-H322M lung, 87.7%; in the experiment with HOP-62 NSCLC it was 75.8%; in the experiment on NCI-H460 lung it was 71.6%; with HOP-92 NSCLC it was 65.7%. Further, the growth was 13.7% with NCI-H522 lung; 64.5% in the experiment on A549/ATCC NSCLC; 83.5% in the experiment on 786-0 renal; 83.3% in the experiment with COLO 205 colon; 86.7% with DU-145 prostate; 32.6% with K-562 leukemia. The growth in the experiment on MALME-3M melanoma was 74.4%; in the experiment on MDA-MB-231 breast, 66.1%; in the experiment with RXF 393 renal, 73.4%; in the experiment with SF-268 CNS, 86.6%; in the experiment on SF-295 CNS it was 67%; with SF-539 CNS, 81.1%. The growth is 92.1% in the experiment with UACC-257 melanoma and 75.6% in the experiment on M14 melanoma.

Turning to `CCOP(=O)(OCC)OC[C@]12CCC(C)(C)C[C@H]1C1=CC[C@@H]3[C@@]4(C)C/C(=C\c5cccnc5)[C@H](OP(=O)(OCC)OCC)C(C)(C)[C@@H]4CC[C@@]3(C)[C@]1(C)CC2`, the growth is 18.3% in the experiment with NCI-H23 lung; 34.2% with NCI-H226 lung; 61.1% with NCI-H322M lung; 36.8% in the experiment with HOP-62 NSCLC; 10.8% in the experiment on NCI-H460 lung; -1.51% (active) in the experiment on HOP-92 NSCLC. Moreover, the growth is 19.8% with NCI-H522 lung; 16.3% in the experiment with A549/ATCC NSCLC; 36.2% in the experiment on 786-0 renal; -5.36% (active) in the experiment on COLO 205 colon; 30.7% in the experiment on DU-145 prostate; 9.94% (active) in the experiment with K-562 leukemia. The growth in the experiment with MALME-3M melanoma was 19.5%; in the experiment on MDA-MB-231 breast, 44.8%; in the experiment on RXF 393 renal it was 58%; in the experiment on SF-268 CNS, 46.1%; with SF-295 CNS, 26.7%; with SF-539 CNS, 37%. Besides, the values for the growth with UACC-257 melanoma and in the experiment on M14 melanoma were 23.7% and 34.6%, respectively.

On to `NC(=O)N1N=C(c2cc3ccccc3oc2=O)CC1c1cn(-c2ccccc2)nc1-c1ccc(Cl)cc1` (stereo not given), for which the growth in the experiment on NCI-H23 lung was 41.8%; with NCI-H226 lung, 50.4%; in the experiment with NCI-H322M lung, 52%; in the experiment on HOP-62 NSCLC, 43.1%; in the experiment on NCI-H460 lung, 22.2%; with HOP-92 NSCLC, 42.6%. Also, the growth in the experiment on NCI-H522 lung is 45.2%; in the experiment with A549/ATCC NSCLC, 29.6%; in the experiment with 786-0 renal it was 39.3%; in the experiment on COLO 205 colon, 28.8%; with DU-145 prostate, 56.6%; in the experiment with K-562 leukemia, 27.4%. The growth was 69.6% in the experiment with MALME-3M melanoma; 54.3% in the experiment on MDA-MB-231 breast; 88.2% in the experiment on RXF 393 renal; 54.5% in the experiment on SF-268 CNS; 19.6% in the experiment with SF-295 CNS; 42.8% in the experiment on SF-539 CNS. Also, the growth with UACC-257 melanoma is 59.5%; in the experiment with M14 melanoma it was 43.9%.

`COc1ccc(-c2nc(SCC(C)C)nc(N/N=C\c3cccc([N+](=O)[O-])c3)c2C#N)cc1`: the growth in the experiment with NCI-H23 lung is 46.4%; in the experiment on NCI-H226 lung, 38%; with NCI-H322M lung, 38.3%; in the experiment with HOP-62 NSCLC, 31.3%; with NCI-H460 lung, 14.1%; in the experiment on HOP-92 NSCLC, 16.2%. Moreover, the growth in the experiment on NCI-H522 lung was 59.4%; in the experiment with A549/ATCC NSCLC, 24.8%; in the experiment on 786-0 renal, 4.44% (active); in the experiment on COLO 205 colon, 85.8%; in the experiment with DU-145 prostate, 70.5%; with K-562 leukemia, 57.1%. Moreover, the growth with MALME-3M melanoma is 48.1%; in the experiment with MDA-MB-231 breast, 30.5%; in the experiment on RXF 393 renal, 18.1%; with SF-268 CNS, 43.6%; in the experiment with SF-295 CNS, 52.7%; with SF-539 CNS, 8.02% (active). Further, the growth is 89% in the experiment on UACC-257 melanoma and 76.9% with M14 melanoma.

On to `COc1ccc(/C=N\NC(=O)c2ccc3nc(-c4ccc(Br)cc4)[nH]c3c2)cc1`, for which the growth was 24.5% with NCI-H23 lung; 64.3% in the experiment with NCI-H226 lung; 66.2% in the experiment with NCI-H322M lung; 4.06% (active) in the experiment with HOP-62 NSCLC; -47.7% (active) in the experiment on NCI-H460 lung; -2.97% (active) in the experiment with HOP-92 NSCLC. The growth with NCI-H522 lung was 74.6%; with A549/ATCC NSCLC, 23.8%; in the experiment with 786-0 renal, 12.8%; with COLO 205 colon, 18.4%; with DU-145 prostate, 16.5%; in the experiment on K-562 leukemia it was 11.6%. Further, the growth in the experiment on MALME-3M melanoma was -9.02% (active); in the experiment on MDA-MB-231 breast, 48.6%; in the experiment on RXF 393 renal, -17.7% (active); in the experiment with SF-268 CNS, 8.61% (active); in the experiment on SF-295 CNS, 11%; in the experiment on SF-539 CNS, 16.4%. Besides, the growth in the experiment on UACC-257 melanoma is 38.7%; in the experiment on M14 melanoma, 24.7%.

The record behind these values is PubChem BioAssay (NCI).
